How the values were obtained:
Assay in all cases: PBM binding z-score (relative to random genomic background probes); higher = stronger binding; sequences stand for … in GC…GCGATTGACAGCGTAGAATGAAGG
[1] = test system: FXR:RXRa (NR concentration 270 nM, RXRa partner concentration 90 nM)
Summary of the method: (§1)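 Custom Agilent 4×180K protein-binding microarrays carried double-stranded probes, each with a 34-nt variable region. These regions held direct-repeat seeds, single-nucleotide variants, half-site ablations and random human genomic background sequences. Ligand-free nuclear receptor dimers were incubated on the arrays for 1 h, antibodies against each partner (one per run) detected binding, and scanned fluorescence was regression-normalized. Binding z-scores take the random background probes as reference.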

[2] = test system: LXRa:RXRa (NR concentration 270 nM, RXRa partner concentration 90 nM)
Summary of the method: as §1

[3] = test system: LXRa homodimer (NR concentration 270 nM)
Summary of the method: as §1

[4] = test system: LXRb:RXRa (NR concentration 270 nM, RXRa partner concentration 90 nM)
Summary of the method: as §1

[5] = test system: LXRb homodimer (NR concentration 270 nM)
Summary of the method: as §1

[6] = test system: PPARa:RXRa (NR concentration 270 nM, RXRa partner concentration 90 nM)
Summary of the method: as §1

[7] = test system: PPARg:RXRa (NR concentration 180 nM, RXRa partner concentration 90 nM)
Summary of the method: as §1

[8] = test system: PPARg:RXRa 270nM:90nM, anti-RXR (NR concentration 270 nM, RXRa partner concentration 90 nM)
Summary of the method: as §1

[9] = test system: PPARg:RXRa 30nM:10nM, anti-RXR (NR concentration 30 nM, RXRa partner concentration 10 nM)
Summary of the method: as §1

[10] = test system: PPARg:RXRa 90nM:30nM, anti-RXR (NR concentration 90 nM, RXRa partner concentration 30 nM)
Summary of the method: as §1

| Sequence | PBM binding z-score [1] | PBM binding z-score [2] | PBM binding z-score [3] | PBM binding z-score [4] | PBM binding z-score [5] | PBM binding z-score [6] | PBM binding z-score [7] | PBM binding z-score [8] | PBM binding z-score [9] | PBM binding z-score [10] |
| --- | --- | --- | --- | --- | --- | --- | --- | --- | --- | --- |
| ATCTCTGGGTAACCAAGTTCAGTGAATGCCGAAC | 0.227 | 0.778 | 0.498 | 0.621 | 0.534 | 1.09 | 0.329 | 0.858 | -0.0191 | 0.333 |
| CAGCCTAGGTCAGGGCCAGTGTAGGAGGAACGTT | 1.51 | 1.17 | -0.646 | 0.424 | -1.41 | 2.1 | 0.721 | 0.845 | -0.701 | -0.0334 |
| TTTATTAGTTGATTAGGGCAACCGAAACAGCGGA | 0.664 | 0.617 | 0.865 | 0.942 | 1.33 | 1.15 | 0.565 | 1.71 | 1.69 | 1.72 |
| GGAACGAGTGCAAGTTGATAGCAGAGTTTGATGG | -0.219 | -0.282 | -0.428 | -0.496 | -0.508 | -0.279 | 0.107 | -0.41 | -0.349 | -0.508 |
| CGAACTAGGTCATTGACAGGAAAGTGAATAGTAA | 4.94 | 2.6 | 0.115 | 2.01 | -0.078 | 4.67 | 7.36 | 6.32 | 3.65 | 5.55 |
| TTACCATGGTGAAAGGTCGTTGATGCACGCCTTG | 1.54 | 1.93 | 0.41 | 2.22 | -0.316 | 4.04 | 5.88 | 6.89 | 5.62 | 8.01 |
| CCTACTGGGCCACGAAAGGTCGTTGATTCAGTGA | 0.933 | 1.81 | 0.373 | 1.5 | -0.704 | 2.67 | 2.53 | 2.93 | 0.0833 | 1.96 |
| CCTTGGAGGACAACAGGAGGTCAGAGCTGCCAGA | 1.03 | 2.19 | 2.44 | 1.58 | -0.284 | 2.26 | 0.731 | 0.64 | 0.153 | 0.077 |
| GCCGACAGGTGAAACGCAGGTAACTCAGGGTGGC | -0.479 | 0.0317 | -0.662 | -0.204 | -1.11 | 0.797 | 0.421 | -0.333 | -0.664 | -0.468 |
| TCTGCTAGGTCAACGATCGTCAGCTAATCTGCTA | 2.97 | 2.19 | -0.465 | 1.24 | -0.245 | 3.11 | 2.49 | 3.26 | 1.96 | 2.76 |
| CCTCTTAGTTGACCATAAGGGCAACCGAAGCTCG | 0.875 | 0.419 | 0.345 | 0.647 | 0.541 | 0.868 | 0.219 | 0.342 | -0.34 | 0.305 |
| CCTAGCAGGCCAATCTGGGTCACTCCAGGCTTGA | 0.645 | 1.09 | -0.166 | 0.329 | -1.31 | 2.6 | 1.99 | 2.05 | -0.235 | 1.03 |
| AGTTACGGGTCAACGAGGTTATAGCACGCGTATA | 6.05 | 5.15 | 0.781 | 4.47 | 0.793 | 5.63 | 5.57 | 5.55 | 2.17 | 4.38 |
